Data on ten compounds can be found in ChEMBL document CHEMBL3988442, “University of Dundee, Small-Polar-MMV Screening Library” (2021).

Common to all, as to parameters: scale not given: direction of the effect not stated beside the values
Test [1] concerns the target Protein translocase subunit SecA (Escherichia coli (strain K12)) (UniProt P10408). Put plainly: Assay to Identify E. coli SecA ATPase Inhibitors. In kind it is functional. The note with it: 30 µM.
Test [2] addresses T1, Ubiquitin-activating enzyme e1, putative (Leishmania donovani (strain BPK282A1)) (UniProt E9BSI1).
T1 sequence (whole entry): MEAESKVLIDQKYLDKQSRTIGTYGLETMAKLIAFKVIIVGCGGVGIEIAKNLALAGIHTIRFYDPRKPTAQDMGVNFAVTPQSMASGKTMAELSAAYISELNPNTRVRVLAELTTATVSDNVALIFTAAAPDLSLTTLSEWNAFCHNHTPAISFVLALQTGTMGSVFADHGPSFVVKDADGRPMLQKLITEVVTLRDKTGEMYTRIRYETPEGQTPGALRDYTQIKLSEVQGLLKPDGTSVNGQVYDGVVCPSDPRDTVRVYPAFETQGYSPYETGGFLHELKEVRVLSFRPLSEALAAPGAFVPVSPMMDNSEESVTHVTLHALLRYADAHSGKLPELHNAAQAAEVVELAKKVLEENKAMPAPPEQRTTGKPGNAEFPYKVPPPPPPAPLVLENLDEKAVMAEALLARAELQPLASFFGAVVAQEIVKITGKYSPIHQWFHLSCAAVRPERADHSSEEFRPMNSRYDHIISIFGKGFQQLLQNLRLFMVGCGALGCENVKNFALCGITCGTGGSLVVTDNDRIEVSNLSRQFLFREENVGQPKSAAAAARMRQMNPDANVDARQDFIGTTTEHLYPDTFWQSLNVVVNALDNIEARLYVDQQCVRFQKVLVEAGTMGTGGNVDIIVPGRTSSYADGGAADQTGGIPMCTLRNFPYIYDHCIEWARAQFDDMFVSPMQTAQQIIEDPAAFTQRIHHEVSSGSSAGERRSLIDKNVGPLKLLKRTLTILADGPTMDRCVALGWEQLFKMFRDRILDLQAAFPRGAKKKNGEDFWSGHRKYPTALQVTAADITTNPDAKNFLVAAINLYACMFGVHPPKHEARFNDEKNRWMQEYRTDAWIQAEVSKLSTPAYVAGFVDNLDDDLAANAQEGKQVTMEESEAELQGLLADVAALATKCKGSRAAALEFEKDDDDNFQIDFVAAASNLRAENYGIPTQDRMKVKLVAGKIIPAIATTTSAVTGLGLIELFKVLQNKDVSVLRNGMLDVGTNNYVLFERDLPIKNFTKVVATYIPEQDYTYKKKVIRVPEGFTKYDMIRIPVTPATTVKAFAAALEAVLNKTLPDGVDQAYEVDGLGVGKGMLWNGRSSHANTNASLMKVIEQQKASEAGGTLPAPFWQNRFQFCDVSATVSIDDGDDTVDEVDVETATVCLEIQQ
The test is described as follows: Leishmania donovani Ubiquitin Activating Enzyme (LdE1). The format is functional. The note with it: 30 µM.

In test [3] the target is AMP-activated protein kinase, AMPK (Homo sapiens) (UniProt P54646+O43741+P54619+Q9UGJ0+Q9Y478+Q13131+Q9UGI9). The test is described as follows: AMP-dependent Kinase enzyme assay. An in vitro enzyme assay that detects ADP turnover that is directly proportional to AMPK activity. This uses naive AMPK that is activated during the assay with MK-8722. The format is functional. The note with it: 30 µM.

In test [4] the target is Sialic acid-binding Ig-like lectin 9 (Homo sapiens) (UniProt Q9Y336). The test is described as follows: Hs-Siglec9 ALPHAscreen SOP 20170721. The note with it: 10 µM. Background: Bead proximity is the source of the signal in Alpha formats.
The test system of the next test is Trypanosoma cruzi. The test is described as follows: Trypanosoma cruzi phosphomannomutase and mannose-1-phosphate guanylyltransferase assay. The format is functional. The note with it: 10 µM.
In test [5] the target is T2, Arginase-2, mitochondrial (Homo sapiens) (UniProt P78540).
T2 sequence (whole entry): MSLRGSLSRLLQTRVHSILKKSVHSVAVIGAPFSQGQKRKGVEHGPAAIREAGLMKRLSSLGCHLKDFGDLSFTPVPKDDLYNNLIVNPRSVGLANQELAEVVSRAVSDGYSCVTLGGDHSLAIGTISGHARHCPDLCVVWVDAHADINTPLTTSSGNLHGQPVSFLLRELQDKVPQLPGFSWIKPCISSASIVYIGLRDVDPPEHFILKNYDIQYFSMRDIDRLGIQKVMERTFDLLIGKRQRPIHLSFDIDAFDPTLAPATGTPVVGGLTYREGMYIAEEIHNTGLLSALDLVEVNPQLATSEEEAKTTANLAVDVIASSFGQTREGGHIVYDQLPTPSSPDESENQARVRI
Put plainly: in vitro enzyme assay to detect the production of urea directly proportional to the activity of Arginase II. Note: in the data most compounds retested in dose-response had high values. The note with it: 33.3 µM. In kind it is functional.

The target in test [6] is T3, Proteasome subunit beta (Trypanosoma cruzi) (UniProt O96673).
T3 sequence (whole entry): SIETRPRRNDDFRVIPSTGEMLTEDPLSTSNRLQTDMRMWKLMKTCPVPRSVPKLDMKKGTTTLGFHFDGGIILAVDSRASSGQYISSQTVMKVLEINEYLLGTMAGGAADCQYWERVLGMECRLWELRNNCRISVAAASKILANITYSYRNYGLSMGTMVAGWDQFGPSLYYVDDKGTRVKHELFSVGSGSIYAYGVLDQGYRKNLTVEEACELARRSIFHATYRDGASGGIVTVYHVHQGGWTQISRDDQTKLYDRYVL
The test is described as follows: Trypanosoma cruzi proteasome chymotrypsin-like activity (TcProtChymo) assay. Note: in the data most compounds retested in dose-response had high values. The note with it: 9.37 µM. In kind it is functional.

The species named for the next test is Homo sapiens. Put plainly: To identify inhibition of the IFN signalling (Jak-Stat) pathway via expression of an eGFP reporter gene under the control of an IFN-stimulated response element (ISRE) containing MxA promoter. In kind it is functional. The note with it: 30 µM. For orientation: In a reporter assay the amount or activity of a reporter protein is the signal.

Test [7] has as its target T4, Tyrosyl-tRNA synthetase, putative (Trypanosoma cruzi (strain CL Brener)) (UniProt Q4DSP6).
T4 sequence (whole entry): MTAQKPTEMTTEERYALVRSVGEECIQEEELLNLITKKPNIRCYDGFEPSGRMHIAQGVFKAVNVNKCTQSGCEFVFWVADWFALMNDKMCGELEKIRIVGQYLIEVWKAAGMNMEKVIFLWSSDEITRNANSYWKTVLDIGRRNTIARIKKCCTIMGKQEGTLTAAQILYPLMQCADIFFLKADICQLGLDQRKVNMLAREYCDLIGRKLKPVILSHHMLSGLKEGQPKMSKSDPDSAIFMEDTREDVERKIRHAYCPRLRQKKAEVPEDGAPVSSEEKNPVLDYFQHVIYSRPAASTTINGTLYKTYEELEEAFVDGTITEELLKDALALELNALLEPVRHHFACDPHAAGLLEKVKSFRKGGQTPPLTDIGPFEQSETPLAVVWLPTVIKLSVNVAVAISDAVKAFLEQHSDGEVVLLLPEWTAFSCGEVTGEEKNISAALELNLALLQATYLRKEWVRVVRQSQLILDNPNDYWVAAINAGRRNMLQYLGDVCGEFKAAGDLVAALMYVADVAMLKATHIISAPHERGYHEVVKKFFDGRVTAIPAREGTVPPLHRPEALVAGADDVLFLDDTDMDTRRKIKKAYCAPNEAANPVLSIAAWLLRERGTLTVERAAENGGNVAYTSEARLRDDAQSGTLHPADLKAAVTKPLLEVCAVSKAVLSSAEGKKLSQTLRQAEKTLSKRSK
The test is described as follows: Trypanosoma cruzi tyrosyl tRNA synthetase (TcYRS) _High Tyrosine SOP. Note: in the data most compounds retested in dose-response had high values. In kind it is functional. The note with it: 30 µM.

The target in test [8] is T4, Tyrosyl-tRNA synthetase, putative (Trypanosoma cruzi (strain CL Brener)). Put plainly: Trypanosoma cruzi tyrosyl tRNA synthetase (TcYRS) SOP. The note with it: 30 µM. The format is functional.
For test [9], the target named is Chromo domain-containing protein 1 (Saccharomyces cerevisiae (strain ATCC 204508 / S288c) (Baker's yeast)) (UniProt P32657). The test is described as follows: ScCHD-1 Enzyme Inhibition Assay. Note: in the data most compounds retested in dose-response had high values. In kind it is functional. The note with it: 30 µM.

Molecules are shown by their SMILES. For some assays here: Results with a measured potency or affinity are listed apart.

Sequence of Sialic acid-binding Ig-like lectin 9 (Homo sapiens) (Q9Y336 whole entry): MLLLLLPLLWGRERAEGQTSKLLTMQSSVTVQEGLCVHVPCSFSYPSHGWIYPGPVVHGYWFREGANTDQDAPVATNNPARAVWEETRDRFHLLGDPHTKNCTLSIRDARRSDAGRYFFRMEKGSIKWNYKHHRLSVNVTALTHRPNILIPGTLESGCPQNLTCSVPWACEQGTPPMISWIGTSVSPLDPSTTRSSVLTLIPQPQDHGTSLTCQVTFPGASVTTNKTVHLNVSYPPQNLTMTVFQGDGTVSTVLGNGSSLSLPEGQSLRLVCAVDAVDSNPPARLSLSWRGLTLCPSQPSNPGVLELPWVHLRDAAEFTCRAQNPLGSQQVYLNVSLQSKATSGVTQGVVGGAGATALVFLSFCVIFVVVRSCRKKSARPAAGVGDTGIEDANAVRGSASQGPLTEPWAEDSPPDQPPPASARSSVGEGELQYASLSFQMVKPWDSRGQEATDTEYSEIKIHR
Sequence of Chromo domain-containing protein 1 (Saccharomyces cerevisiae (strain ATCC 204508 / S288c) (Baker's yeast)) (P32657 whole entry, the tested form may be a part): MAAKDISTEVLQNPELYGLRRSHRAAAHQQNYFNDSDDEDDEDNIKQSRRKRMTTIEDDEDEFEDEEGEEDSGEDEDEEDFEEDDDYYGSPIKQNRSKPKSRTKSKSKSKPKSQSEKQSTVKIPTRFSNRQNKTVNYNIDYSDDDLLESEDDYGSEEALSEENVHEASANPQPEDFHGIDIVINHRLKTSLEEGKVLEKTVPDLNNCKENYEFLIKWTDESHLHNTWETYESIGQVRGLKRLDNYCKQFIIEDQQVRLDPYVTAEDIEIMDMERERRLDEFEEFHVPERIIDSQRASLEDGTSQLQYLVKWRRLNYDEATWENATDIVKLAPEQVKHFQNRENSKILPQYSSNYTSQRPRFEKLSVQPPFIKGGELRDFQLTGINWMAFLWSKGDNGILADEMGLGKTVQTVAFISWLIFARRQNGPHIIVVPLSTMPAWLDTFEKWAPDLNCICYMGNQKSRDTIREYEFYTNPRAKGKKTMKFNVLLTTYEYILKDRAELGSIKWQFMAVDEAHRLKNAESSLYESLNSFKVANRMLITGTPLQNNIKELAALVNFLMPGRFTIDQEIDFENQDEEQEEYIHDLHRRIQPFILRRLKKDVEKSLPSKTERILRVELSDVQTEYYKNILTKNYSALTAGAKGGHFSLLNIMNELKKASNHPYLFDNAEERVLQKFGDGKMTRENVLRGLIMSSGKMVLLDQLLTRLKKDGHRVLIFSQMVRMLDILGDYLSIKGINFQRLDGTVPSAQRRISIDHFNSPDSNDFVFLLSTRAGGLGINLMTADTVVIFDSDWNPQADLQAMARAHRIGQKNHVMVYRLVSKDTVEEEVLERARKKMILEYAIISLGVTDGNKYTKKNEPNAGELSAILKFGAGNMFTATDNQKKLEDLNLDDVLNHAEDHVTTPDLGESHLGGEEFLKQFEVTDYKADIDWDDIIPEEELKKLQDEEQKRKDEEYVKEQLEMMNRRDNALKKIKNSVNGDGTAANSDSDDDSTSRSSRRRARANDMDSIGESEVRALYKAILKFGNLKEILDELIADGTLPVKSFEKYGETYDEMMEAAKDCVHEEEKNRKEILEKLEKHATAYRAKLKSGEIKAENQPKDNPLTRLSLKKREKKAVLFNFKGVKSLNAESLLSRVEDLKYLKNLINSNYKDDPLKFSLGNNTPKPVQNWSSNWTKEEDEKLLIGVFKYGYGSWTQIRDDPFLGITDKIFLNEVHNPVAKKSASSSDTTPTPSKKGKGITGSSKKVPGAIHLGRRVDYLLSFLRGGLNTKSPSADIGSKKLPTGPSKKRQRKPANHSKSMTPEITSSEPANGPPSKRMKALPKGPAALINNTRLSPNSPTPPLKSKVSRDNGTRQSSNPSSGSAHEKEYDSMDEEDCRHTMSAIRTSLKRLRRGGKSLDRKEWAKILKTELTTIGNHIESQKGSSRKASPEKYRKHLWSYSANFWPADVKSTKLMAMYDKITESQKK
Sequence of Protein translocase subunit SecA (Escherichia coli (strain K12)) (P10408 whole entry): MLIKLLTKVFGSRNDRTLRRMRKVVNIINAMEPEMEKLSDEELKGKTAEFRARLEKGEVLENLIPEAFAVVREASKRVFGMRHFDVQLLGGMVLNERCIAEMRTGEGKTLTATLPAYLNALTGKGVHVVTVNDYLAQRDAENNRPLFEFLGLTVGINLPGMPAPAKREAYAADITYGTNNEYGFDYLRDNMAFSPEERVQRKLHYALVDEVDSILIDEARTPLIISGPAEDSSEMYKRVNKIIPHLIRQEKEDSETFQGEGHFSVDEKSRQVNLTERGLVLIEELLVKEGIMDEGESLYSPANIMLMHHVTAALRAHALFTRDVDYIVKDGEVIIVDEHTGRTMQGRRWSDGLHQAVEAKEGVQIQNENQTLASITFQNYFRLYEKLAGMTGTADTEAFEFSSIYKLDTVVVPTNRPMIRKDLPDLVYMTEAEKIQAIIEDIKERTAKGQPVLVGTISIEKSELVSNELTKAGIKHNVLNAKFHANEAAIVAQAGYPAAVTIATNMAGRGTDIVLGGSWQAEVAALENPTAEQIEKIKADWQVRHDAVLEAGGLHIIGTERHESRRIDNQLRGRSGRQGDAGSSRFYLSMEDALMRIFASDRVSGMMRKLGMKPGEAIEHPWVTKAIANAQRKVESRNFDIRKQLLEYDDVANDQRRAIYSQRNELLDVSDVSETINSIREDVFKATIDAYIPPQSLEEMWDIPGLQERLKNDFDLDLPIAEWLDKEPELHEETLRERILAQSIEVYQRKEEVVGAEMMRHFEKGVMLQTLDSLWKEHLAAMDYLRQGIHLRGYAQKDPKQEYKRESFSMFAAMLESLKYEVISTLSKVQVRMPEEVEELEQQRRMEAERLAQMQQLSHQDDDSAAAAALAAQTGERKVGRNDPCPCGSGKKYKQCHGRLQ

As to `CCN(Cc1ccccc1)C(=O)CN1CCCC(Cn2cncn2)C1` (stereo not given), the Percent Effect was -8.07% in [1]; 21.1% in [2]; -3.72% in test [3]; 18.3% in test [4]; 3.64% in the test on Trypanosoma cruzi; 2.16% in [5]. Besides, the Percent Effect in [6] is 8.38%; in the test listed under Homo sapiens, -4.88%; in [7], -4.43%; in test [8], 23.5%; in test [9] it was -6.71%.

For the compound `CCN1CC(C(=O)NCc2ccnc(-n3ccnc3C)c2)CC1=O` (stereo not given), the Percent Effect in test [1] was -2.69%; in [2] it was 0%; in test [3], -12.9%; in [4], -7.63%; in the test with Trypanosoma cruzi, 0%; in test [5] it was -3.18%. Moreover, the Percent Effect is 3.02% in [6]; 20.3% in the test filed under Homo sapiens; -1.07% in test [7]; -2.5% in test [8]; -4.95% in test [9].

Turning to `c1cc2n(n1)CC(CNCc1ccc(OC3CCCCC3)nc1)CN2` (stereo not given), the Percent Effect is -2.12% in test [1]; 18.2% in test [2]; 1.34% in test [3]; 5.86% in test [4]; 7.49% in the test on Trypanosoma cruzi; -1.78% in test [5]. In addition, the Percent Effect is 5.41% in [6]; -2.37% in the test filed under Homo sapiens; 9.71% in test [7]; 21.9% in test [8]; -7.9% in [9].

As to `N#Cc1c(F)cccc1N1CCN(S(=O)(=O)c2cccs2)CC1`, the Percent Effect is -2.74% in test [1]; -8.22% in test [2]; 3.3% in [3]; 3.95% in [4]; 3.33% in the test on Trypanosoma cruzi; 13.2% in test [5]. For the same compound, the Percent Effect in test [6] is 8.16%; in the test filed under Homo sapiens, 55.5%; in test [7] it was -38.7%; in [8] it was -52.5%; in test [9] it was 48.5%.

Turning to `Cc1ccc(CN2CCC3(CC(C(=O)NCC4CC4)=NO3)C2)cc1C` (stereo not given), the Percent Effect was -4.16% in test [1]; 2.67% in test [2]; 7.69% in test [3]; -4.65% in test [4]; -4.05% in the test on Trypanosoma cruzi; -64% in test [5]. In addition, the Percent Effect was 0.684% in test [6]; 2% in the test listed under Homo sapiens; 0% in test [7]; 7.5% in test [8]; -7.33% in test [9].

Take `CC(=O)N1CCCC1c1cccc(Cc2ccc(F)cc2)n1` (stereo not given): the Percent Effect is -4.97% in [1]; 5.33% in test [2]; 10.8% in [3]; 3.6% in test [4]; 5.91% in the test with Trypanosoma cruzi; -0.233% in [5]. Besides, the Percent Effect in test [6] came to 5.37%; in the test filed under Homo sapiens it was 15.6%; in [7] it was 4.25%; in [8], 8.97%; in [9] it was 1.18%.

`CCn1ccnc1CN1CCN(CCOc2cccc(C#N)c2)CC1`: the Percent Effect is -4.35% in [1]; 21.1% in [2]; -6.98% in test [3]; -4.93% in test [4]; 5.64% in the test on Trypanosoma cruzi; -0.383% in test [5]. Moreover, the Percent Effect in [6] is 11.9%; in the test listed under Homo sapiens, 4.93%; in test [7], 8.33%; in [8], 19.5%; in [9], -13%.

As to `COc1ccc(-n2nnc(C(=O)NC(C)C)c2C2CC2)cc1`, the Percent Effect in [1] was -1.4%; in [2], 1.39%; in test [3] it was -9.18%; in [4] it was 9.95%; in the test with Trypanosoma cruzi it was 4.96%; in test [5] it was 15%. Moreover, the Percent Effect in test [6] was 4.21%; in the test listed under Homo sapiens, 9.68%; in test [7] it was 0%; in test [8], 0%; in test [9] it was -0.372%.

Turning to `Cc1ccc(Nc2nccc(C3CCCN(CC(=O)N(C)C)C3)n2)nc1` (stereo not given), the Percent Effect is -5.52% in test [1]; 5.33% in test [2]; -1.77% in test [3]; 6.73% in test [4]; 5.51% in the test on Trypanosoma cruzi; -6.76% in test [5]. Also, the Percent Effect in [6] was 13.8%; in the test filed under Homo sapiens it was -1.72%; in test [7], 11.7%; in test [8] it was 19.2%; in test [9] it was -2.77%.

Consider `CN(C(=O)NCc1ccncc1)C1CCN(c2ccccc2)C1=O` (stereo not given), for which the Percent Effect in test [1] was -4.85%; in test [2] it was 13.2%; in test [3], -3.87%; in test [4] it was 3.74%; in the test on Trypanosoma cruzi, 6.58%; in [5], -3.06%. Moreover, the Percent Effect in test [6] is 10%; in the test listed under Homo sapiens it was 5.78%; in test [7] it was 6.37%; in test [8] it was 12.2%; in test [9], -10.8%.
